Several values for one entry are separate records, joined by “and”; a condition that tells them apart may be missing. Equal values may be shown once. Inconclusive results are not listed. A call without a number means that no potency is given here. Activity calls are given as the source filed them. Unless noted, the call rests on the fitted dose curve; in most records, active means well fitted curve in the direction sought with a large enough effect in the repeat runs; inconclusive means weak or mixed curves; inactive means no such curve, though single readings can be large; an effect the other way counts as inactive or inconclusive.

System in one test: not listed separately
Kind of test: qHTS for Activators of Parkin Expression: LOPAC Validation Assay (NLuc Reporter) (AID 720572; active means well fitted curve in the direction sought with a large enough effect; an effect the other way counts as inactive or inconclusive). To be noted: Parkin promoter NanoLuc reporter cells, luminescence; series mostly up to 46.1 µM. The essentials: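 Parkin promoter-driven FLuc/NLuc neuronal reporter cells; 24 h plating, 7-pt dose response, 24 h at 37 C/5% CO2; FLuc then NanoLuc reagent, 10 min each, luminescence; DMSO/positive control normalized.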
As for `CNC(=O)[C@H]1O[C@@H](n2cnc3c(NCc4cccc(I)c4)ncnc32)[C@H](O)[C@@H]1O`, the Potency entry was “inactive”.

As for `O=C1NC(=O)/C(=C/c2ccc3nccnc3c2)S1`, the Potency entry was “inactive”.

`O=C(c1ccc(OCCCc2cnc[nH]2)cc1)C1CC1`: the Potency result was “inactive”.

Regarding `CN(C)c1ccc(/C=C2\C(=O)Nc3ccccc32)cc1`, the Potency result is “inactive”.

Take `O=C(O)[C@@H]1C[C@@H](C(=O)O)N1`: the Potency entry is “inactive”.

System in another test: not listed separately
Kind of test: qHTS assay for small molecule agonists of the antioxidant response element (ARE) signaling pathway measured by Nrf2-dependant transcriptional activity (AID 720636). Further: potency means the concentration at half of the fitted maximal effect. To be noted: ARE-luc HepG2, Nrf2 luciferase reporter, 16 h; series mostly up to 92.4 µM. An outline of the steps:
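ARE-luc HepG2 cells carrying an Nrf2-responsive luciferase reporter were plated in medium with 1% dialyzed FBS, left 6 hr at 37 C to attach, then exposed to compound for 16 hr. Luciferase luminescence was read after ONE-Glo addition.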
In the case of `CN1[C@@H]2CC[C@H]1CC(OC(=O)C(CO)c1ccccc1)C2` (stereo not given in full), the Potency entry was “inactive”.

Take `Nc1ccc(O)c(C(=O)O)c1`: the Potency entry is “inactive”.

Turning to `CN(C)c1ccc(C(=C2C=CC(=[N+](C)C)C=C2)c2ccccc2)cc1`, the Potency result is “inactive”.

For the compound `O=C(O)[C@H](O)[C@@H](O)[C@H](O)[C@H](O)CO`, the Potency result was “inactive”.

As for `COc1cc(/C=C/C(=O)CC(=O)/C=C/c2ccc(O)c(OC)c2)ccc1O`, the Potency is 21.1 µM (active).

`O=C1CN(/N=C/c2ccc([N+](=O)[O-])o2)C(=O)N1`: the Potency entry is “inactive”.

System in a further test: not listed separately
The test can be described thus: qHTS assay for small molecule antagonists of the retinoid-related orphan receptor gamma (ROR-gamma) signaling pathway - cell viability counter screen (AID 720652).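 Further: compound exposure lasted 16 hr before ATP read.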 Further: potency means the concentration at half of the fitted maximal effect. To be noted: RORgamma reporter cell line viability counter screen; series mostly up to 92.2 µM. An outline of the steps: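 Luminescence from CellTiter-Glo after 30 min at room temperature reported cellular ATP as the cytotoxicity measure. Cells were the CHO reporter line with doxycycline-induced ROR-gamma expression, exposed to compound for 16 hr at 37 C.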
In general terms: Quantitative high-throughput screening tests each substance at several concentrations.
For the compound `Nc1ccc(O)c(C(=O)O)c1`, the Potency result was “inactive”.

For `CN(C)c1ccc(C(=C2C=CC(=[N+](C)C)C=C2)c2ccccc2)cc1`, the Potency was 2.37 µM (active).

In the case of `COc1cc(CNC(=O)CCCC/C=C/C(C)C)ccc1O`, the Potency entry was “inactive”.

System in the next test: not listed separately
Kind of test: qHTS assay for small molecule agonists of the antioxidant response element (ARE) signaling pathway measured by Nrf2-dependant transcriptional activity - cell viability counter screen (AID 720653). Further: potency means the concentration at half of the fitted maximal effect. To be noted: ARE-bla HepG2 viability, CellTiter-Glo ATP luminescence, 16 h; max response: hits give low values. An outline of the steps: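 Cytotoxicity counter screen: intracellular ATP quantified by CellTiter-Glo luminescence in the same ARE-bla HepG2 plates, after 16 h compound exposure and a 2 h beta-lactamase substrate step.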
For `CN1[C@@H]2CC[C@H]1CC(OC(=O)C(CO)c1ccccc1)C2` (stereo not given in full), the max response was -6.68% (inactive).

For `Nc1ccc(O)c(C(=O)O)c1`, the max response is -2.51% (inactive) and -1.43% (inactive).

In the case of `CN(C)c1ccc(C(=C2C=CC(=[N+](C)C)C=C2)c2ccccc2)cc1`, the Potency was 6.31 µM (active).

In the case of `O=C(O)[C@H](O)[C@@H](O)[C@H](O)[C@H](O)CO`, the max response is 21% (inactive).

For `COc1cc(CNC(=O)CCCC/C=C/C(C)C)ccc1O`, the max response was -7.9% (inactive) and -5.74% (inactive).

As for `COc1cc(/C=C/C(=O)CC(=O)/C=C/c2ccc(O)c(OC)c2)ccc1O`, the max response is -2.44% (inactive).

The target in the next test is Hexokinase-4 (Homo sapiens) + Glucokinase regulatory protein (Homo sapiens) (UniProt P35557+Q14397). The test can be described thus: qHTS assay for inhibitors of recombinant human GCK-GKRP interaction: ADP-Glo assay (AID 743206; active means well fitted curve in the direction sought with a large enough effect; an effect the other way counts as inactive or inconclusive). To be noted: ADP-Glo luminescence, 60 min; series mostly up to 76.9 µM. The essentials: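 GST-GCK and FLAG-GKRP (15 nM each in the dispensed mix, with 2 uM S6P) react with 0.4 mM ATP and 5 mM glucose (final) in Hepes pH 7.6 for 60 min at room temperature. ADP is measured by ADP-Glo luminescence.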
Sequence of Hexokinase-4 (Homo sapiens) + Glucokinase regulatory protein (Homo sapiens) (P35557 whole entry, looked up): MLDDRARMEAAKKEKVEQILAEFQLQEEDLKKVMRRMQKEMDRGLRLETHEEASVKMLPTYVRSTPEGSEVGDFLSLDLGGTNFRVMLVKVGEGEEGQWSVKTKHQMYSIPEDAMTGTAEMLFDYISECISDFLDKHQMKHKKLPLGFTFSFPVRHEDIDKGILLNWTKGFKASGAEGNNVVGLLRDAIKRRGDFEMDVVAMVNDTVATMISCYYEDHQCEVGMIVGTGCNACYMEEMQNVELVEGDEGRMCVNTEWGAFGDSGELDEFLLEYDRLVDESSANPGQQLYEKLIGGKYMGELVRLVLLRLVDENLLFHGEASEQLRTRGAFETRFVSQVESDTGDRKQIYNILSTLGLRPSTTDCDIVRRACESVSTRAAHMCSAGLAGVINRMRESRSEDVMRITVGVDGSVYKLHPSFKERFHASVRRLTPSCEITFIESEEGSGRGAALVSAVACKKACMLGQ
Sequence of Hexokinase-4 (Homo sapiens) + Glucokinase regulatory protein (Homo sapiens) (Q14397 whole entry, looked up): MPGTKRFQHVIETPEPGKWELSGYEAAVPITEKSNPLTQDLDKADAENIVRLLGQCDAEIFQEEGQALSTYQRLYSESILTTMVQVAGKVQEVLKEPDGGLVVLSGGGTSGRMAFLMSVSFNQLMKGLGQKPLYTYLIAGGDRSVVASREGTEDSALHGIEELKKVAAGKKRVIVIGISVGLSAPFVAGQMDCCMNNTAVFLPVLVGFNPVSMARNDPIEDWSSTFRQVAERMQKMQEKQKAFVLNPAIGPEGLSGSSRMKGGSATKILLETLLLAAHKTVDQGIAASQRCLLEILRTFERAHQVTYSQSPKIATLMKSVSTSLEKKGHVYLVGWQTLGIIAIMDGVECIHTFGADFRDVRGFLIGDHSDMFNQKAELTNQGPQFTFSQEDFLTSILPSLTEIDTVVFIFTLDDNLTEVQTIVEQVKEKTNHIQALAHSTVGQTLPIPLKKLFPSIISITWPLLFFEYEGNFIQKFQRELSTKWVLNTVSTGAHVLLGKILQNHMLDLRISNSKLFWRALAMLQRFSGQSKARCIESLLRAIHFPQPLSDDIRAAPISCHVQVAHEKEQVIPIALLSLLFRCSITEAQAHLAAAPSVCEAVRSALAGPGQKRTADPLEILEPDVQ
Turning to `CNC(=O)[C@H]1O[C@@H](n2cnc3c(NCc4cccc(I)c4)ncnc32)[C@H](O)[C@@H]1O`, the Potency entry is “inactive”.

Turning to `O=C1NC(=O)/C(=C/c2ccc3nccnc3c2)S1`, the Potency entry was “inactive”.

Consider `O=C(c1ccc(OCCCc2cnc[nH]2)cc1)C1CC1`, for which the Potency result is “inactive”.

For the compound `CN(C)c1ccc(/C=C2\C(=O)Nc3ccccc32)cc1`, the Potency entry was “inactive”.

Regarding `O=C(O)[C@@H]1C[C@@H](C(=O)O)N1`, the Potency entry is “inactive”.
